# Measurements taken from PubChem BioAssay AID651776 (Vanderbilt Specialized Chemistry Center, 2012).
# Biological target: Muscarinic acetylcholine receptor M5 (Homo sapiens) (UniProt P08912)
# Assay: M5 positive allosteric modulator fold shift, mechanism study, cell-based, calcium fluorescence (AID 651776)
# Settings: M5-expressing cells, agonist fold-shift, agonist curve fold shift, stronger effect = higher value
# Sequence of Muscarinic acetylcholine receptor M5 (Homo sapiens) (P08912 whole entry, looked up): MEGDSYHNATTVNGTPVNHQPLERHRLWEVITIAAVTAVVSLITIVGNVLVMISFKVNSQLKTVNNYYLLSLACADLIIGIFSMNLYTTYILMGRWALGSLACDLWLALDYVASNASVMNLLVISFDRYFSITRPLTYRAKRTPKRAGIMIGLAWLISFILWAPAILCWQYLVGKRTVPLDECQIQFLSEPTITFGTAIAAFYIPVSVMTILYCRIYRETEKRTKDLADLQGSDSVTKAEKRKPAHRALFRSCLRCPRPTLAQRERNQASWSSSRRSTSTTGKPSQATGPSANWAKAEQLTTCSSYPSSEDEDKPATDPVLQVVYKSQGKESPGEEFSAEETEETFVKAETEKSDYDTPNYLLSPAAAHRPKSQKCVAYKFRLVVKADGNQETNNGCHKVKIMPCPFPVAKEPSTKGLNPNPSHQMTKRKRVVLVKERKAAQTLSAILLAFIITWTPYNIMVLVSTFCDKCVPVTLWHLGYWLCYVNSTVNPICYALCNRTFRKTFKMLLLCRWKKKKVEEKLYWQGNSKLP
structure (smiles),measurement,value
O=C1C(=O)N(CCOc2ccccc2)c2ccc(OC(F)(F)F)cc21,fold shift,19.2
